In paper PMC5700166:
Substitutions are numbered along the chain they refer to.

Legend:
Assay in all cases: protein-binding microarray (PBM); PBM: ~300 nM protein, 6 mM HEPES pH 7.8, 80 mM KCl, 0.5 mM EDTA, 0.5 mM EGTA, 6% glycerol, 35 ng/ul poly-dIdC, 1% milk, 1 h, room temperature; Ap Aiptasia and Nv Nematostella (sea anemones) / Co Capsaspora / Aq Amphimedon (sponge) / Dm Drosophila / Hu human; RHD is the Rel homology domain; high values mean tight binding
Settings in all cases: dsDNA, one strand shown
[1] = target: T1, GST-Co-NF-kB (Capsaspora owczarzaki, UniProt F1ARL5 200-546)
T1 sequence: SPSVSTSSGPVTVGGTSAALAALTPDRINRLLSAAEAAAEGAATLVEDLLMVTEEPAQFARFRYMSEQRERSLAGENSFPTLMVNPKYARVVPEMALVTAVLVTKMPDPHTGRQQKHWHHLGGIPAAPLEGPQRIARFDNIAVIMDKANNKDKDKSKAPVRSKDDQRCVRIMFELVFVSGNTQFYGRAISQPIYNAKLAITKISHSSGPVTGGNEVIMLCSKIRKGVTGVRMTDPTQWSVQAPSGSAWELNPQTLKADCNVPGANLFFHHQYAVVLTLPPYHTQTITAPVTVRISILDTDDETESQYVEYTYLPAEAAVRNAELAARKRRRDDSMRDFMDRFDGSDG

[2] = target: T2, GST-Aq-NF-kB (Amphimedon queenslandica, UniProt A9Y5G7 2-389)
T2 sequence: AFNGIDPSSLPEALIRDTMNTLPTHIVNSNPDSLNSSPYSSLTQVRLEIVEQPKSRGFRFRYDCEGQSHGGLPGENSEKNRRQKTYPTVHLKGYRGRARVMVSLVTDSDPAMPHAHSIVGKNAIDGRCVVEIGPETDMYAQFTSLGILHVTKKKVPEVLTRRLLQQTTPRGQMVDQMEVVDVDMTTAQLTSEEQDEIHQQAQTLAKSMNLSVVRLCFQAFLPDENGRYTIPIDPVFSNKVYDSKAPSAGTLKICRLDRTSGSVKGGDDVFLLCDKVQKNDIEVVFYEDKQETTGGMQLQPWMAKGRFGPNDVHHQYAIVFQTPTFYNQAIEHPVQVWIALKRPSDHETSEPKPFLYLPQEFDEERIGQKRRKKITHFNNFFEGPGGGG

[3] = target: T3, GST-Nv-NF-kB (Cys allele) (Nematostella vectensis, UniProt E5G601 2-411)
T3 sequence: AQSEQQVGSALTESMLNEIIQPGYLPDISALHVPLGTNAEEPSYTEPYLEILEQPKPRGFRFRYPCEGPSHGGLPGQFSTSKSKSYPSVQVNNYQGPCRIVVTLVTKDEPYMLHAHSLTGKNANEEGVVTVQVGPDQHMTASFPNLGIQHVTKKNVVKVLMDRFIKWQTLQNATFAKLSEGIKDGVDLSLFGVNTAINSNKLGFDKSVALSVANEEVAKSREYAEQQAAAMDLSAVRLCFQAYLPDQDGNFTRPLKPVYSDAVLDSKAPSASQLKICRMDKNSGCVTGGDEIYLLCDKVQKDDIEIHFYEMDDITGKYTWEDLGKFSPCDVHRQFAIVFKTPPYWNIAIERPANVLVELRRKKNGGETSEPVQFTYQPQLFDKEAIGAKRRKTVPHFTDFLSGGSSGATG

[4] = target: T4, GST-Dm-Relish (Drosophila melanogaster, UniProt Q94527 99-473)
T4 sequence: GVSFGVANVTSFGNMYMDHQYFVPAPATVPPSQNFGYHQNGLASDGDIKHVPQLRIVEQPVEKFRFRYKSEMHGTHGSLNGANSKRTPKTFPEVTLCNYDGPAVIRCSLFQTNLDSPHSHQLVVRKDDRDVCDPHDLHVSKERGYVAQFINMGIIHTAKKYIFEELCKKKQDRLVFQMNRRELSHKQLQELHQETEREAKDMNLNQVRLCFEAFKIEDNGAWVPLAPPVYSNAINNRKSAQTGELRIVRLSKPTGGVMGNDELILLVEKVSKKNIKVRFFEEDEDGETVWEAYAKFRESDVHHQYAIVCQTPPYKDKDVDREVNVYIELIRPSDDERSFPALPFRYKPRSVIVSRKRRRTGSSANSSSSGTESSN

[5] = target: T5, GST-Nv-NF-kB (Ser allele) (Nematostella vectensis, UniProt A7UNT2 2-411)
T5 sequence: T3 sequence with Q21R, C66S, S207N, E215Q, V217A, E225K, A268E, D399E

For “CCGATTAACATCAGGAGTATCCCTGATGTTAATCGGGTCTTGATTCGCTTGACGCTGCTG”, the binding signal [1] was 1.01 z-score and the binding signal [2] was 3.53 z-score.

With “CCGATTAACATCAAGGACTTTCCTGATGTTAATCGGGTCTTGATTCGCTTGACGCTGCTG” the binding signal [3] was 1.03 z-score, the binding signal [4] was 3.11 z-score and the binding signal [2] was 4.6 z-score.

In the case of “CCGATTAACATCAAAATATTCCGTGATGTTAATCGGGTCTTGATTCGCTTGACGCTGCTG”, the binding signal [1] is reported as 1.07 z-score and the binding signal [2] is reported as 1.1 z-score.

“CCGATTAACATCAATTGGGAAATTGATGTTAATCGGGTCTTGATTCGCTTGACGCTGCTG” showed a binding signal [3] of 3.36 z-score, a binding signal [5] of 3.48 z-score and a binding signal [1] of 1.8 z-score. The binding signal [4] was 1.48 z-score and the binding signal [2] was 1.63 z-score.

In the case of “CCGATTAACATCACATTGGGAAATGATGTTAATCGGGTCTTGATTCGCTTGACGCTGCTG”, the binding signal [3] is reported as 2.26 z-score, the binding signal [1] is reported as 2.31 z-score and the binding signal [4] is reported as 1.18 z-score. The binding signal [2] was 1.18 z-score.

Work on “CCGATTAACATCAGGAATTTACCTGATGTTAATCGGGTCTTGATTCGCTTGACGCTGCTG” yielded a binding signal [3] of 3.18 z-score, a binding signal [4] of 4.54 z-score and a binding signal [2] of 4.81 z-score.

With “CCGATTAACATCAAAAAAAATCCTGATGTTAATCGGGTCTTGATTCGCTTGACGCTGCTG” the binding signal [4] was 3.09 z-score and the binding signal [2] was 2.68 z-score.

Work on “CCGATTAACATCAGGAAAATTTATGATGTTAATCGGGTCTTGATTCGCTTGACGCTGCTG” yielded a binding signal [4] of 1.44 z-score and a binding signal [2] of 1.26 z-score.

For “CCGATTAACATCACAGGAATTCCTGATGTTAATCGGGTCTTGATTCGCTTGACGCTGCTG”, the binding signal [4] was 3.05 z-score and the binding signal [2] was 2.17 z-score.

Work on “CCGATTAACATCACGGAATTCCATGATGTTAATCGGGTCTTGATTCGCTTGACGCTGCTG” yielded a binding signal [4] of 1.4 z-score and a binding signal [2] of 1.3 z-score.

Sequence “CCGATTAACATCAATAAATTTCCTGATGTTAATCGGGTCTTGATTCGCTTGACGCTGCTG” has a binding signal [4] of 1.55 z-score and a binding signal [2] of 1.86 z-score.

“CCGATTAACATCAAAATTTTCCTTGATGTTAATCGGGTCTTGATTCGCTTGACGCTGCTG” showed a binding signal [4] of 2.92 z-score and a binding signal [2] of 1.12 z-score.

Work on “CCGATTAACATCAGGAAACCCACTGATGTTAATCGGGTCTTGATTCGCTTGACGCTGCTG” yielded a binding signal [4] of 3.86 z-score and a binding signal [2] of 1.01 z-score.

Work on “CCGATTAACATCACGGAAACTACTGATGTTAATCGGGTCTTGATTCGCTTGACGCTGCTG” yielded a binding signal [4] of 1.84 z-score and a binding signal [2] of 1.46 z-score.

With “CCGATTAACATCACCCTTGCAGGTGATGTTAATCGGGTCTTGATTCGCTTGACGCTGCTG” the binding signal [4] was 1.5 z-score and the binding signal [2] was 1.27 z-score.

“CCGATTAACATCAAAAATTCCTATGATGTTAATCGGGTCTTGATTCGCTTGACGCTGCTG” showed a binding signal [4] of 1.74 z-score and a binding signal [2] of 1.2 z-score.

Sequence “CCGATTAACATCAAGGAAAGTCCTGATGTTAATCGGGTCTTGATTCGCTTGACGCTGCTG” has a binding signal [4] of 3.16 z-score and a binding signal [2] of 4.65 z-score.

For “CCGATTAACATCACGGTTTTTCCTGATGTTAATCGGGTCTTGATTCGCTTGACGCTGCTG”, the binding signal [4] was 3.51 z-score and the binding signal [2] was 3.6 z-score.

Work on “CCGATTAACATCAGGAAAAATCCTGATGTTAATCGGGTCTTGATTCGCTTGACGCTGCTG” yielded a binding signal [4] of 1.66 z-score and a binding signal [2] of 1.79 z-score.

“CCGATTAACATCAGGATTTTTCATGATGTTAATCGGGTCTTGATTCGCTTGACGCTGCTG” was tested, and the binding signal [4] was 1.76 z-score and the binding signal [2] was 1.09 z-score.

Sequence “CCGATTAACATCAGGATTTACCATGATGTTAATCGGGTCTTGATTCGCTTGACGCTGCTG” has a binding signal [4] of 3.08 z-score and a binding signal [2] of 1.48 z-score.

With “CCGATTAACATCAAGGAAACTCCTGATGTTAATCGGGTCTTGATTCGCTTGACGCTGCTG” the binding signal [4] was 1.12 z-score and the binding signal [2] was 2.64 z-score.

For “CCGATTAACATCAGGAATTTTACTGATGTTAATCGGGTCTTGATTCGCTTGACGCTGCTG”, the binding signal [4] was 1.49 z-score and the binding signal [2] was 1.14 z-score.

In the case of “CCGATTAACATCACGTAATTTCCTGATGTTAATCGGGTCTTGATTCGCTTGACGCTGCTG”, the binding signal [4] is reported as 1.85 z-score and the binding signal [2] is reported as 1.14 z-score.

“CCGATTAACATCAGGAATCTCCATGATGTTAATCGGGTCTTGATTCGCTTGACGCTGCTG” was tested, and the binding signal [4] was 1.01 z-score and the binding signal [2] was 1.6 z-score.

In the case of “CCGATTAACATCAGAGGATTTCCTGATGTTAATCGGGTCTTGATTCGCTTGACGCTGCTG”, the binding signal [4] is reported as 1.74 z-score and the binding signal [2] is reported as 1.55 z-score.

“CCGATTAACATCAGGAAATTTTATGATGTTAATCGGGTCTTGATTCGCTTGACGCTGCTG” gave a binding signal [4] of 1.46 z-score and a binding signal [2] of 1.85 z-score.

For “CCGATTAACATCAACGGAATTCCTGATGTTAATCGGGTCTTGATTCGCTTGACGCTGCTG”, the binding signal [4] was 2.11 z-score and the binding signal [2] was 1.66 z-score.

“CCGATTAACATCACGGGCATTCCTGATGTTAATCGGGTCTTGATTCGCTTGACGCTGCTG” gave a binding signal [4] of 2.37 z-score and a binding signal [2] of 3.21 z-score.

With “CCGATTAACATCAGGACATCCCATGATGTTAATCGGGTCTTGATTCGCTTGACGCTGCTG” the binding signal [4] was 3.93 z-score and the binding signal [2] was 2.15 z-score.

Work on “CCGATTAACATCAGGACTTTACATGATGTTAATCGGGTCTTGATTCGCTTGACGCTGCTG” yielded a binding signal [4] of 6.1 z-score and a binding signal [2] of 1.25 z-score.

With “CCGATTAACATCAGGATTTTCCATGATGTTAATCGGGTCTTGATTCGCTTGACGCTGCTG” the binding signal [4] was 1.28 z-score and the binding signal [2] was 2.57 z-score.

Work on “CCGATTAACATCACGGAAACCACTGATGTTAATCGGGTCTTGATTCGCTTGACGCTGCTG” yielded a binding signal [4] of 3.59 z-score and a binding signal [2] of 1.46 z-score.

“CCGATTAACATCACGGACTTTCCTGATGTTAATCGGGTCTTGATTCGCTTGACGCTGCTG” gave a binding signal [4] of 2.95 z-score and a binding signal [2] of 5.31 z-score.
